The panel holds about 83,000 compounds, 20% with a hit somewhere; the sample as a whole holds those more often.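 Method: cells in 96-well plates; compound added at one concentration; 48 h incubation; percent growth measured; values under 10 scored active.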 Unmarked numbers belong to inactive results. Calls of active or inactive are those of the source.

Some test systems named below: NCI-H23 lung; NCI-H226 lung; NCI-H322M lung; HOP-62 NSCLC; NCI-H460 lung; HOP-92 NSCLC; NCI-H522 lung; A549/ATCC NSCLC; 786-0 renal; COLO 205 colon; DU-145 prostate; K-562 leukemia; MALME-3M melanoma; MDA-MB-231 breast; SF-268 CNS; SF-295 CNS; SF-539 CNS; M14 melanoma.
Test in all cases: NCI-60 one-dose screen, 48 h (100 = growth as untreated, 0 = no growth, -100 = all killed)
Common to all, as to conditions: 10 µM unless noted

Consider `Nc1c(C(=O)c2ccccc2)sc2nc(-c3cccs3)ccc12`, for which the growth is 36.8% in the experiment with NCI-H23 lung; 63.5% in the experiment on NCI-H226 lung; 51.1% in the experiment on NCI-H322M lung; 44.5% in the experiment with HOP-62 NSCLC; 12.1% in the experiment on NCI-H460 lung; 69.6% with HOP-92 NSCLC. In addition, the growth in the experiment on NCI-H522 lung is -25.7% (active); with A549/ATCC NSCLC it was 19.6%; in the experiment with 786-0 renal, 51.7%; in the experiment with COLO 205 colon, -21.8% (active); in the experiment on DU-145 prostate, 20.6%; in the experiment on K-562 leukemia, 14.1%. Also, the growth in the experiment with MALME-3M melanoma was 72.5%; with MDA-MB-231 breast, 37.9%; with SF-268 CNS it was 45.7%; in the experiment on SF-295 CNS, 5.01% (active); in the experiment with SF-539 CNS it was 1.09% (active); with M14 melanoma it was 30.2%.

Regarding `CCOC(=O)C1=C(C)N=C2Sc3cccc(OC)c3N2[C@H]1c1ccccn1`, the growth in the experiment with NCI-H23 lung was 86.9%; with NCI-H226 lung, 84.9%; in the experiment on NCI-H322M lung, 96.4%; in the experiment with HOP-62 NSCLC, 80.6%; in the experiment with NCI-H460 lung it was 105%; with HOP-92 NSCLC it was 93.3%. Further, the growth with NCI-H522 lung is 81.2%; with A549/ATCC NSCLC it was 94%; in the experiment on 786-0 renal, 113%; in the experiment with COLO 205 colon, 103%; in the experiment with DU-145 prostate it was 105%; with K-562 leukemia, 101%. Moreover, the growth in the experiment with MALME-3M melanoma was 91.2%; in the experiment on MDA-MB-231 breast, 90.6%; in the experiment on SF-268 CNS it was 94.2%; with SF-295 CNS, 101%; with SF-539 CNS, 103%; with M14 melanoma, 103%.

For the compound `C=C1C(=O)O[C@H]2[C@H]1CC/C(CNC(=O)c1cc3cc(OC)ccc3[nH]1)=C\CC[C@@]1(C)O[C@@H]21`, the growth is -54.8% (active) in the experiment with NCI-H23 lung; -40.5% (active) with NCI-H226 lung; 65.4% in the experiment with NCI-H322M lung; 46.9% with HOP-62 NSCLC; 19.3% in the experiment on NCI-H460 lung; -67.3% (active) in the experiment with HOP-92 NSCLC. Moreover, the growth with NCI-H522 lung is -67.5% (active); in the experiment on A549/ATCC NSCLC, 18.5%; in the experiment with 786-0 renal, -67.2% (active); in the experiment with COLO 205 colon it was -73.6% (active); in the experiment on DU-145 prostate, -92% (active); with K-562 leukemia, -3.44% (active). In addition, the growth in the experiment with MALME-3M melanoma is -61.6% (active); in the experiment with MDA-MB-231 breast, -55.5% (active); in the experiment with SF-268 CNS, -39.3% (active); with SF-295 CNS, 37.6%; with SF-539 CNS, -60.6% (active); in the experiment on M14 melanoma it was -42.4% (active).

Consider `CC(=O)C(C(C)=O)C(c1ccccc1)C(C(C)=O)C(C)=O`, for which the growth was 98.6% in the experiment with NCI-H23 lung; 90.9% in the experiment with NCI-H226 lung; 99.7% with NCI-H322M lung; 98.4% with HOP-62 NSCLC; 105% in the experiment with NCI-H460 lung; 97.5% in the experiment with HOP-92 NSCLC. Besides, the growth was 91.7% with NCI-H522 lung; 89.3% in the experiment with A549/ATCC NSCLC; 97.2% in the experiment on 786-0 renal; 104% in the experiment on COLO 205 colon; 108% in the experiment with DU-145 prostate; 95.9% with K-562 leukemia. In addition, the growth in the experiment on MALME-3M melanoma is 108%; in the experiment on MDA-MB-231 breast it was 97.5%; in the experiment on SF-268 CNS, 108%; in the experiment with SF-295 CNS, 96.7%; in the experiment on SF-539 CNS, 101%; with M14 melanoma, 96.5%.

For `Cc1nn(-c2nc3ccccc3[nH]2)c2c1C(c1ccc(O)cc1)CC(=O)N2` (centres undefined), the growth was 74.9% in the experiment with NCI-H23 lung; 96.9% with NCI-H226 lung; 104% in the experiment with NCI-H322M lung; 93.1% in the experiment with HOP-62 NSCLC; 57.4% in the experiment with NCI-H460 lung; 99.3% in the experiment with HOP-92 NSCLC. Also, the growth was 52% with NCI-H522 lung; 61.3% in the experiment on A549/ATCC NSCLC; 115% in the experiment with 786-0 renal; 103% in the experiment on COLO 205 colon; 99.5% with DU-145 prostate; 97.8% with K-562 leukemia. The growth was 100% in the experiment on MALME-3M melanoma; 71.9% with MDA-MB-231 breast; 74% in the experiment with SF-268 CNS; -16.2% (active) with SF-295 CNS; 95.4% in the experiment with SF-539 CNS; 72% in the experiment on M14 melanoma.

On to `CC(C)[C@@H]1CC[C@]2(CO2)[C@@H]2C(=O)OCC(C(=O)O)=C[C@H]21`, for which the growth in the experiment on NCI-H23 lung was -18.4% (active); in the experiment on NCI-H226 lung it was 25.5%; in the experiment with NCI-H322M lung, 8.82% (active); with HOP-62 NSCLC, 5.26% (active); in the experiment on NCI-H460 lung it was 7.86% (active); in the experiment with HOP-92 NSCLC it was -11.9% (active). Moreover, the growth was -45.8% (active) in the experiment on NCI-H522 lung; 15.5% with A549/ATCC NSCLC; 11.6% in the experiment with 786-0 renal; 1.78% (active) in the experiment with COLO 205 colon; 7.04% (active) in the experiment with DU-145 prostate; 7.2% (active) with K-562 leukemia. Moreover, the growth in the experiment on MALME-3M melanoma is -3.58% (active); in the experiment on MDA-MB-231 breast it was 9.95% (active); with SF-268 CNS, 1.21% (active); in the experiment with SF-295 CNS, 22.2%; in the experiment on SF-539 CNS, 6.83% (active); with M14 melanoma, -48.5% (active).

Regarding `CCN1/C(=C/C=C/c2n(-c3ccccc3)c3ccc(-c4nc5ccccc5s4)cc3[n+]2CC)N(c2ccccc2)c2ccc(-c3nc4ccccc4s3)cc21`, the growth in the experiment with NCI-H23 lung was -0.899% (active); in the experiment with NCI-H226 lung it was 0.213% (active); in the experiment with NCI-H322M lung, 14.5%; in the experiment with HOP-62 NSCLC, -7.25% (active); with NCI-H460 lung, -1.59% (active); in the experiment with HOP-92 NSCLC, 1.91% (active). Besides, the growth with NCI-H522 lung is -0.409% (active); in the experiment on A549/ATCC NSCLC, 3.13% (active); with 786-0 renal, 3.99% (active); in the experiment with COLO 205 colon, -5.05% (active); in the experiment with DU-145 prostate it was -47.9% (active); in the experiment on K-562 leukemia, 10.2%. Also, the growth in the experiment with MALME-3M melanoma is -44.5% (active); with MDA-MB-231 breast it was 16.9%; with SF-268 CNS, 9.74% (active); in the experiment with SF-295 CNS, -30.4% (active); in the experiment on SF-539 CNS, -13.7% (active); in the experiment with M14 melanoma, -11.2% (active).

Take `COC(=O)[C@]12CC[C@@H](C)[C@H](C)[C@@H]1C1=CC[C@@H]3[C@@]4(C)C(C=O)=C[C@@](C)(COS(C)(=O)=O)C4=CC[C@@]3(C)[C@]1(C)CC2`: the growth with NCI-H23 lung is -45.8% (active); in the experiment on NCI-H226 lung, -57% (active); with NCI-H322M lung it was 12.2%; in the experiment with HOP-62 NSCLC, -14.5% (active); in the experiment on NCI-H460 lung it was -73.6% (active); with HOP-92 NSCLC it was -87.7% (active). In addition, the growth in the experiment with NCI-H522 lung was -75.2% (active); in the experiment on A549/ATCC NSCLC it was -14.6% (active); in the experiment with 786-0 renal, -66% (active); in the experiment on COLO 205 colon it was -39.9% (active); in the experiment on DU-145 prostate it was -92.2% (active); in the experiment with K-562 leukemia, -6.44% (active). The growth with MALME-3M melanoma is -77.7% (active); in the experiment with MDA-MB-231 breast it was -55.4% (active); in the experiment on SF-268 CNS it was -57.1% (active); with SF-295 CNS, -60.2% (active); with SF-539 CNS it was -69.8% (active); in the experiment with M14 melanoma, -55.8% (active).

These data come from PubChem BioAssay (NCI).
